# Results filed as inconclusive are left out. The source made the active and inactive calls. Calls follow the shape of the full dose curve.
# Experiment: qHTS for Inhibitors of Cell Surface uPA Generation: Wild-type Protective Antigen (WT-PrAg) Counterscreen for Cherry-picked Compounds; also: 0% is about no effect
# Details: cells, WT protective antigen toxicity counterscreen; series mostly up to 115 µM; activity (protection): at the top concentration
row,SMILES,activity (protection)
1,COc1ccccc1N1CCN(C(=O)CCC(=O)N2CCN(c3ccc(F)cc3)CC2)CC1,-1.42% (inactive)
2,OCC[C@@H]1C[C@H](O)[C@@H](O)[C@]2(OCCc3ccccc32)O1,-0.757% (inactive)
3,Cc1cc(C)cc(S(=O)(=O)c2cn(C)c3cc(N4CCN(C)CC4)c(F)cc3c2=O)c1,-0.207% (inactive)
4,COc1ccc(N2CCN(C(=O)COc3ccc4c(C)c(C)c(=O)oc4c3C)CC2)cc1,-1.1% (inactive)
5,O=C(/C=C/c1cccc(Oc2ccccc2)c1)N1CCOCC1,0.547% (inactive)
6,O=C(O)CCc1nn2c3ccccc3n(CC(=O)O)c2nc1=O,0.284% (inactive)
7,COc1ccc(C(CNC(=O)C(C)Oc2ccc(Br)cc2)N2CCCC2)cc1 (centres undefined),-1.61% (inactive)
8,COc1ccccc1NC(=O)N1C[C@@H]2C[C@@H](C1)c1cccc(=O)n1C2,0.274% (inactive)
9,COc1ccc(-n2nnnc2SCC(=O)Nc2nnc(C)s2)cc1,-0.427% (inactive)
10,O=c1[nH]c(SCc2cccc(Cl)c2)nc2ccccc12,1.77% (inactive)
11,O=C(C1CCN(c2nnc(N3CCCC3=O)s2)CC1)N1CCN(c2cccc(C(F)(F)F)c2)CC1,-1.97% (inactive)
12,COc1ccc(C2=NS(=O)(=O)N(C)C(C(=O)NCc3ccccn3)=C2)cc1,-1.14% (inactive)
13,N#CCC(=O)N/N=C/c1ccc(OCC(=O)Nc2ccc(F)cc2)cc1,1.33% (inactive)
14,Cc1cccc(C)c1NC(=O)c1c(O)c2ccccc2[nH]c1=O,-2.65% (inactive)
15,CC[C@]1(C(=O)OC)[C@H]2C(=O)N(C)C(=O)[C@H]2[C@H]2CN(C)C(=NC3CCCCC3)N21,1.39% (inactive)
16,CC1(C)CC(=O)C=C(c2ccc3ccccc3c2)C1,0.346% (inactive)
17,COc1ccc(NC(=O)Nc2nnc(N3CCCCC3C)s2)cc1OC (centres undefined),-1.51% (inactive)
18,CCc1ccc(S(=O)(=O)NCCc2cn3cccc(C)c3n2)s1,-0.94% (inactive)
19,COCCN(CCOC)c1nc(-c2ccc(C)cc2)nc2ccccc12,-1.39% (inactive)
20,COc1cc(C2NC(=O)NC(C)=C2C(=O)OCC2CCCCC2)ccc1O (centres undefined),-0.334% (inactive)

row,SMILES,activity (protection)
1,CCNC(=S)NNC(=O)C(c1ccccc1)c1ccccc1,0.86% (inactive)
2,CCOc1ccc(CCNC(=O)Cc2ccc(NC3=NC4CS(=O)(=O)CC4S3)cc2)cc1OCC (centres undefined),2.98% (inactive)
3,CN(/N=C/c1cc(Cl)cc(Cl)c1O)C(=S)NC(C)(C)C,-2.11% (inactive)
4,COc1cc(OC)cc(C(=O)NC(C(=O)Nc2ccc3c(c2)CCC3)C(C)C)c1 (centres undefined),0.968% (inactive)
5,CC(O)[C@H]1CNC(=O)C(=O)N1CCc1cccc(F)c1 (some centres undefined),1.24% (inactive)
6,Nc1ccc(S(=O)(=O)c2ccccc2)nc1,-0.39% (inactive)
7,Cc1ccc(NC(=O)CC2OC(=O)c3ccccc32)cc1S(=O)(=O)N1CCOCC1 (centres undefined),-0.507% (inactive)
8,Cc1ccc(C)c(S(=O)(=O)Nc2ccccc2C(=O)Nc2cc(C)on2)c1,-1.99% (inactive)
9,OCC1CCCCN1CC(O)COC(c1ccc(F)cc1)c1ccc(F)cc1 (centres undefined),0.726% (inactive)
10,CC1=CC(C)C(C[N+]2(C)CCCCC2)C(C)C1 (centres undefined),-0.96% (inactive)
11,O=C(CSc1nncs1)NC(=O)NCc1ccco1,-1.16% (inactive)
12,COc1ccc(C(=O)NC(=S)Nc2ccc(NC(=O)c3ccco3)cc2)cc1[N+](=O)[O-],-0.262% (inactive)
13,COC(=O)C1=C(c2cccc(OC)c2OC)C[C@@H]2CC[C@H]1N2C(=O)NC1CC1,-0.417% (inactive)
14,CC1CS(=O)(=O)CCN1N=Cc1ccc([N+](=O)[O-])o1 (centres undefined),-2.06% (inactive)
15,CN(C)S(=O)(=O)c1cccc(C(=O)OCC(=O)NCc2ccc3c(c2)OCO3)c1,-0.183% (inactive)
16,Cn1c(C2CCCCC2)nc2cc(N)ccc21,-1.75% (inactive)
17,O=C(Nc1ccc(N2CCOCC2)cc1)c1ccc(Cl)c(S(=O)(=O)N2CCCC2)c1,-0.904% (inactive)
18,Cc1cc2[nH]c(=O)c(=O)[nH]c2cc1S(=O)(=O)NC1CCC(C)CC1 (centres undefined),-0.438% (inactive)
19,COc1ccc(CC(=O)OCC(=O)NNC(=O)c2ccccc2)cc1,-1.54% (inactive)
